Compound activity as filed in PubChem BioAssay.
hgDAF12 agonist: activates the H. glycines DAF-12 receptor ligand-binding domain. HEK293 GAL4-hgDAF12 UAS-luciferase reporter, agonist luminescence; normalized to butyrate control. activation, % at 6.8 µM. hit rate 1.8% among 370,000;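 active means activation above a cutoff set at the mean of all screened compounds plus 3 SD, cut at about 10% in these data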;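 further: 0% = DMSO wells and 100% = sodium butyrate wells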
ssDAF-12 act: S. stercoralis DAF-12 activation, primary screen | hit rate 1% among 370,000 | HEK293 ssDAF-12/GRIP1 lit1-tk-luc reporter, luminescence; % of 3 µM dafachronic acid response | activation, % at 6.8 µM | AID 652126;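 active means activation above the mean over all tested compounds plus 3 SD, cut at about 0.9% in these data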;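 further: 0% = DMSO-only wells and 100% = 3 µM delta7-dafachronic acid wells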
DAX1 inh-1: inhibits human nuclear receptor DAX1 | P51843 | HEK293 Gal4-DAX1 luciferase reporter, luminescence | inhibition, % at 6.75 µM | hit rate 0.99% among 340,000 | AID 504766;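 active means inhibition above the mean over all tested compounds plus 3 SD, cut at about 4.2% in these data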;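 further: 0% = DAX1-transfected cells with DMSO and 100% = empty-vector control cells with DMSO; inhibition shows as a rise in luminescence from relieved DAX1 repression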
Target sequence (P51843 207-470 limits assumed): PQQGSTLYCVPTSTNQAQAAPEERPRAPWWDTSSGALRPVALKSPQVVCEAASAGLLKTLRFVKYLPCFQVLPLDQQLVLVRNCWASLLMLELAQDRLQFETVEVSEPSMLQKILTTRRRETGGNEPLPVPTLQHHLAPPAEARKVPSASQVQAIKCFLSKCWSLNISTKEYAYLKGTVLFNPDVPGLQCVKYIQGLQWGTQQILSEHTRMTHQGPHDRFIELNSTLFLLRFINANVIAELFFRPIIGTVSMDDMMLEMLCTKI
DAX1 inh-2: inhibitors of DAX1 repression of SF-1 activated StAR promoter; HEK293T StAR-luciferase reporter, SF-1/DAX-1 repression relief; hit rate 1.1% among 370,000; inhibition, % at 6.8 µM; AID 652010;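 active means inhibition above the mean over all tested compounds plus 3 SD, cut at about 3.6% in these data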;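 further: 0% = DAX-1 cells with DMSO and 100% = cells lacking DAX-1 with DMSO; higher inhibition means more luminescence from relief of DAX-1 repression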
hcDAF-12 act: activators of H. contortus DAF-12 nuclear receptor. HEK293 hcDAF-12 lit1-tk-luc reporter, luminescence; 0% DMSO, 100% Δ7-dafachronic acid. activation, % at 6.8 µM. hit rate 1.4% among 370,000. AID 652067;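 active means activation above the mean of all tested compounds plus 3 SD, cut at about 5.5% in these data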;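 further: 100% = response to 3 µM Δ7-dafachronic acid high control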
Starred values were filed as active, the others as inactive. Compounds with a hit are over-represented: about 4.1% of the library has one in this group of screens.

How did Cc1cccc(NC(=O)c2ccccc2NC(=O)c2ccco2)c1 do in these assays?
hgDAF12 agonist: 0.3; ssDAF-12 act: -1.3; DAX1 inh-1: -0.1; DAX1 inh-2: -3.6; hcDAF-12 act: -0.5

Results for O=C(CSc1nc(C(F)(F)F)cc(=O)[nH]1)NCc1ccc2c(c1)OCO2 ?
hgDAF12 agonist: 0.5; ssDAF-12 act: -0.9; DAX1 inh-1: -0.2; DAX1 inh-2: -0.3; hcDAF-12 act: -0.3

What do the screens show for `CCN(CC)C(=S)SCC(=O)c1ccccc1`?
hgDAF12 agonist: 11.2*; ssDAF-12 act: -0.2; DAX1 inh-1: 3.7; DAX1 inh-2: 2.0; hcDAF-12 act: 1.6

How did COC(=O)c1ccc(C(=O)Nc2ccc(F)cc2)cc1 do in these assays?
hgDAF12 agonist: 2.2; ssDAF-12 act: -1.2; DAX1 inh-1: 1.7; DAX1 inh-2: 0.3; hcDAF-12 act: 2.2

How did Brc1ccc(-c2ccc3c(n2)CCCN3Cc2ccccn2)cc1 do in these assays?
hgDAF12 agonist: 5.4; ssDAF-12 act: 0.2; DAX1 inh-2: 1.1; hcDAF-12 act: 0.5

How did CN(C)c1ccc(N/C=C/C(=O)c2ccco2)cc1 do in these assays?
hgDAF12 agonist: 3.9; ssDAF-12 act: -0.2; DAX1 inh-1: 4.3*; DAX1 inh-2: 0.8; hcDAF-12 act: 1.3

How did CN(c1ccc(C(=O)N2CCN(Cc3ccccc3)CC2)cc1)S(=O)(=O)c1ccccc1 do in these assays?
hgDAF12 agonist: -1.2; ssDAF-12 act: -1.6; DAX1 inh-1: -2.0; DAX1 inh-2: -0.9; hcDAF-12 act: -1.5

Results for COc1cccc(-c2cc(C(=O)N3C(C)CCCC3C)no2)c1 (centres undefined) ?
hgDAF12 agonist: 4.1; ssDAF-12 act: -0.3; DAX1 inh-1: 1.7; DAX1 inh-2: 2.2; hcDAF-12 act: 5.9*

Results for COc1cccc(NC(=O)c2c(F)cccc2F)c1 ?
hgDAF12 agonist: 6.7; ssDAF-12 act: -0.8; DAX1 inh-1: -0.6; DAX1 inh-2: 1.2; hcDAF-12 act: 0.6

What do the screens show for `O=C(O)CN1C(=O)C2(OCCO2)c2cc(Br)ccc21`?
hgDAF12 agonist: 1.7; ssDAF-12 act: -0.6; DAX1 inh-1: 5.2*; DAX1 inh-2: -0.2; hcDAF-12 act: -0.6

How did COc1ccc(NC(=O)CSc2cn[nH]n2)cc1OC do in these assays?
hgDAF12 agonist: 0.5; ssDAF-12 act: -0.9; DAX1 inh-1: 0.4; DAX1 inh-2: -0.5; hcDAF-12 act: 0.5

How did N=c1sccn1CC(=O)Nc1ccc(Cl)cc1[N+](=O)[O-] do in these assays?
hgDAF12 agonist: 2.5; ssDAF-12 act: -1.5; DAX1 inh-1: 4.4*; DAX1 inh-2: -0.7; hcDAF-12 act: 2.0

Results for Cc1cn(-c2cc(NC(=O)c3ccc(C)c(Nc4nccc(-c5cccnc5)n4)c3)cc(C(F)(F)F)c2)cn1 ?
hgDAF12 agonist: 0.9; ssDAF-12 act: -1.2; DAX1 inh-2: -1.5; hcDAF-12 act: -2.8

Results for CCCCCCCCNC(=O)C1CSCCS(=O)(=O)N1Cc1ccc(F)cc1 (centres undefined) ?
hgDAF12 agonist: -1.2; ssDAF-12 act: -1.2; DAX1 inh-2: -0.2; hcDAF-12 act: 0.6

Results for Cc1ccc(/C=N/n2c(C)nnc2C)o1 ?
hgDAF12 agonist: 0.9; ssDAF-12 act: 0.5; DAX1 inh-1: 4.3*; DAX1 inh-2: 0.3; hcDAF-12 act: 4.0

Results for COc1ccc(CCNC(=O)CSc2nc(=O)[nH]c3c2CCC3)cc1OC ?
hgDAF12 agonist: 1.1; ssDAF-12 act: -0.9; DAX1 inh-1: 1.1; DAX1 inh-2: -2.8; hcDAF-12 act: 0.2

What do the screens show for `Nc1c2c(=O)[nH]c(O)cc2nn1-c1ccccc1`?
hgDAF12 agonist: -1.2; ssDAF-12 act: 1.2*; DAX1 inh-1: 1.3; DAX1 inh-2: -1.2; hcDAF-12 act: 4.5

What do the screens show for `Fc1c(F)c(F)c(N/N=C/c2c[nH]c3ccccc23)c(F)c1F`?
hgDAF12 agonist: -1.8; ssDAF-12 act: -0.6; DAX1 inh-1: 0.1; DAX1 inh-2: 0.1; hcDAF-12 act: 6.3*

Results for Cc1[nH]nc2c1C(c1ccccc1)N(c1ccccc1)C2=O (centres undefined) ?
hgDAF12 agonist: -1.1; ssDAF-12 act: -0.8; DAX1 inh-2: 0.0; hcDAF-12 act: -0.1

Results for Cc1cc(C)c2sc(NC(=O)CN3C(=O)CCC3=O)nc2c1 ?
hgDAF12 agonist: 2.1; ssDAF-12 act: -1.2; DAX1 inh-1: 5.1*; DAX1 inh-2: 0.6; hcDAF-12 act: -0.1

What do the screens show for `CCOC(=O)c1cnn2c(C)cc(-c3ccccc3)nc12`?
hgDAF12 agonist: 6.9; ssDAF-12 act: -0.5; DAX1 inh-1: 4.3*; DAX1 inh-2: 2.4; hcDAF-12 act: 4.0

Results for O=C(CSc1nnc(-c2ccccc2)n1-c1ccc(Cl)cc1)Nc1ccc2cn[nH]c2c1 ?
hgDAF12 agonist: -1.4; ssDAF-12 act: -1.6; DAX1 inh-2: -1.2; hcDAF-12 act: -2.4

What do the screens show for `O=C(CCl)Nc1ccc(N=Nc2ccccc2)cc1`?
hgDAF12 agonist: 4.9; ssDAF-12 act: 0.1; DAX1 inh-1: 1.6; DAX1 inh-2: -1.0; hcDAF-12 act: 3.0

What do the screens show for `COc1ccc(S(=O)(=O)N2CCN(C(=O)c3ccc(=O)[nH]n3)CC2)cc1OC`?
hgDAF12 agonist: 0.7; ssDAF-12 act: -0.1; DAX1 inh-1: 7.5*; DAX1 inh-2: 0.4; hcDAF-12 act: -0.2

How did CCOC(=O)c1c(-c2ccccc2)nc2cc(C)ccn12 do in these assays?
hgDAF12 agonist: 6.9; ssDAF-12 act: -1.8; DAX1 inh-1: 4.6*; DAX1 inh-2: 1.3; hcDAF-12 act: -1.2

What do the screens show for `COc1ccc(NC(=O)NNC(=O)CCC(=O)Nc2ccccc2Cl)cc1`?
hgDAF12 agonist: 0.2; ssDAF-12 act: -1.8; DAX1 inh-1: 8.3*; DAX1 inh-2: 0.3; hcDAF-12 act: -1.2

How did Cc1ccccc1NC(=O)C1CCCN1S(=O)(=O)c1cccnc1 (centres undefined) do in these assays?
hgDAF12 agonist: 2.8; ssDAF-12 act: -2.2; DAX1 inh-2: 0.6; hcDAF-12 act: 1.4

How did Cc1cc(C)nc(NS(=O)(=O)c2ccc(Br)s2)c1 do in these assays?
hgDAF12 agonist: -2.4; ssDAF-12 act: -1.1; DAX1 inh-1: 0.7; DAX1 inh-2: -0.6; hcDAF-12 act: -0.4

Results for Cn1cc(C(=O)Nc2ccc3c(c2)CCC3)cn1 ?
hgDAF12 agonist: 8.4; ssDAF-12 act: 0.5; DAX1 inh-1: 2.0; DAX1 inh-2: 1.7; hcDAF-12 act: 1.1

Results for Cc1ccc(-c2cc3nc(C)cc(N4CCN(C(=O)c5ccoc5)CC4)n3n2)cc1 ?
hgDAF12 agonist: -1.0; ssDAF-12 act: -1.4; DAX1 inh-1: 0.1; DAX1 inh-2: -3.5; hcDAF-12 act: -0.6

How did Cc1cc(C(=O)O/N=C(\N)c2ccncc2)ccc1[N+](=O)[O-] do in these assays?
hgDAF12 agonist: 5.1; ssDAF-12 act: -1.2; DAX1 inh-1: 4.4*; DAX1 inh-2: 1.0; hcDAF-12 act: -1.1
